Measured values: PubChem BioAssay AID504467 (National Center for Advancing Translational Sciences (NCATS), 2011)
Among all 330,000 compounds or so, about 7,700 (2.3%) were called active. Not shown: some 26% with an inconclusive outcome. The sample holds actives, similar compounds and a random draw of the others, so the mix is not that of the screen. The call rests on the fitted dose curve; in most records, active means well fitted inhibition curve with a large enough effect; inconclusive means small, poorly fitted or top-dose-only effect, or effect the other way; inactive means flat fitted curve, though single readings scatter.

assay: qHTS screen for small molecules that inhibit ELG1-dependent DNA repair in human embryonic kidney (HEK293T) cells expressing luciferase-tagged ELG1; conditions: HEK293T ELG1-luciferase reporter, luminescence, 16 h, DNA damage induced by 5-fluorouridine; series mostly up to 46.1 µM; activity change, negative = inhibition: at the top concentration; further: nearly all actives have a fitted effect of over 55% in size
In short: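 5-Fluorouridine DNA damage + compound/DMSO, 2,000 cells/well, 16 h, 37 °C/5% CO2. ONE-Glo, 30 min RT, luminescence. Readout = decrease in reporter signal.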
On the % scale 0 is the no-effect control and ±100 the full control effect; potency means the concentration at half of the fitted maximal effect.

SMILES | activity change, negative = inhibition | Potency
Cc1[nH]c2ccccc2c1CCN(Cc1cccs1)C(=S)NC(C)(C)C | 12.2% (inactive) | 
CCCCN(C(=O)CSCC(=O)Nc1ccc(OC)cc1)c1c(N)n(CCC)c(=O)[nH]c1=O | -3.97% (inactive) | 
COc1cc(NC(=O)C2=CC(c3ccc(C)cc3)=NS(=O)(=O)N2C)cc(OC)c1OC |  | 13 µM (active)
COCCOC(=O)c1[nH]c2c(c1C)C(=O)CC(c1ccc(OC)cc1)C2 (stereo unspecified) | -3.68% (inactive) | 
CCC(C(=O)NCc1cccnc1)n1nc(C)c2sc3ccccc3c2c1=O (stereo unspecified) | -1.1% (inactive) | 
COc1ccc(C2=NN(C(=O)CSc3nc(=O)n4ccc(C)cc4n3)C(c3ccc(C)cc3)C2)cc1 (stereo unspecified) | -11.2% (inactive) | 
Cc1ccnc(N2CCCC(C(=O)Nc3cc(F)ccc3C)C2)n1 (stereo unspecified) | -12.3% (inactive) | 
O=C(NCC(c1ccco1)N1CCc2ccccc21)c1cccc(F)c1 (stereo unspecified) | -6.47% (inactive) | 
CCN(CC(=O)Nc1ccc(C)c(S(=O)(=O)N(C)C)c1)Cc1ccccc1 | -0.255% (inactive) | 
O=C(/C=C/c1ccccc1)c1ccccc1O | 24.6% (inactive) | 
COc1ccc(C(=O)OCC(=O)c2cc(C)n(CC3CCCO3)c2C)cc1[N+](=O)[O-] (stereo unspecified) | -8.41% (inactive) | 
CC(C)C(=O)Nc1cccc(NC(=S)NC(=O)C(c2ccccc2)c2ccccc2)c1 |  | 16.4 µM (active)
COc1cccc(CNc2ncc(-c3ccccc3)n2C)c1 | -18.4% (inactive) | 
CCn1nc(C)c(NC(=O)/C=C/c2ccc(OC)c(COc3ccc(Br)cc3)c2)c1C |  | 6.51 µM (active)
COc1ccc(C(C(=O)NC(C)(C)C)N(Cc2ccc(F)cc2)C(=O)CCC(=O)Nc2cc(C)on2)cc1 (stereo unspecified) | 13.4% (inactive) | 
Cn1c(=O)c2c(SCC(=O)NCC3CCCO3)nc(CC(C)(C)C)nc2n(C)c1=O (stereo unspecified) | -10% (inactive) | 
CCc1ccc2nc(N(CCCN(C)C)C(=O)c3ccc4c(c3)OCCO4)sc2c1 | 9.22% (inactive) | 
Cc1nc2ccccn2c(=O)c1NC(=O)c1cccs1 | 7.29% (inactive) | 
C=C(C)COc1ccc(-c2nc(N)ncc2-c2ccccc2OC)c(O)c1 | -24.3% (inactive) | 
O=C(COC(=O)c1ccc([N+](=O)[O-])o1)NC12CC3CC(CC(C3)C1)C2 | 9.39% (inactive) | 
COc1cc(/C=C2\CCCc3c2nc2ccccc2c3C(=O)O)cc(Cl)c1O | 5.73% (inactive) | 
C=CCn1c(SCC(=O)Nc2nc3ccccc3s2)nnc1-c1ccccc1O | -15.9% (inactive) | 
Cc1nnnn1/C(=C\c1ccccc1)C(=O)OCC(=O)N1CC2(C)CC1CC(C)(C)C2 (stereo unspecified) |  | 20.6 µM (active)
O=S(=O)(Nc1cccc(-n2cnnn2)c1)c1cnc(Cl)c(Cl)c1 | 1.57% (inactive) | 

SMILES | activity change, negative = inhibition | Potency
COc1ccc(S(=O)(=O)Nc2cccc3c2O[C@H](CN(C)S(=O)(=O)c2ccc(OC)cc2)[C@@H](C)CN([C@H](C)CO)C3=O)cc1 | -17.5% (inactive) | 
COc1ccc(NC(=O)c2sc3nc(C)nc(N4CCN(c5ccccn5)CC4)c3c2C)c(OC)c1 |  | 2.31 µM (active)
CCOc1ccc(NC(=O)CSc2nc3ccccc3c(=O)n2Cc2cccs2)cc1 | 21% (inactive) | 
COc1ccc(NC(=O)c2cccc(NC(=O)c3ccco3)c2)c(OC)c1 |  | 18.4 µM (active)
Cc1cc(C)c(C)c(S(=O)(=O)N2CCN(C(=O)c3ccc4c(=O)n5c(nc4c3)CCC5)CC2)c1C | -26.1% (inactive) | 
c1coc(CNc2ncnc3ccccc23)c1 | 9.04% (inactive) | 
CCCCn1c(SCC(=O)NCCc2ccc(OC)c(OC)c2)nc2c1c(=O)n(C)c(=O)n2C | 1.48% (inactive) | 
CCC(CO)Oc1cc(NC(=O)c2cccc3ccccc23)c2ncn(C(C)C)c2c1 (stereo unspecified) |  | 14.6 µM (active)
CCOC(=O)[C@H]1[C@H]2COc3ccc(Cl)cc3[C@@H]2N2C(=O)c3cc(C)ccc3NC(=O)[C@@]12C | -23.2% (inactive) | 
O=[N+]([O-])c1cc(Br)c(O)c(/C=N/Nc2nc3ccccc3s2)c1 |  | 4.11 µM (active)
CN(C)C(CNC(=O)c1cccc(S(=O)(=O)Nc2ccc(Br)cc2)c1)c1ccco1 (stereo unspecified) | -0.472% (inactive) | 
O=C(Nc1ccccc1Cl)/C(Cl)=C(\Cl)S(=O)c1ccccc1 (stereo unspecified) |  | 9.2 µM (active)
CCOc1ccccc1NC(=O)CCc1nnc2ccc(NCc3ccco3)nn12 | 4.95% (inactive) | 
O=C(COC(=O)c1ccco1)Nc1ccc(Cl)cn1 | 23.5% (inactive) | 
C=CC[C@H](CC(=O)NCCO)C(=O)N[C@@H](COC(=O)[C@@H](CC=C)Cc1ccc(F)cc1)Cc1c[nH]c2ccccc12 | -27.5% (inactive) | 
O=c1ccc(S(=O)(=O)N2CCCC2)cn1Cc1nc(-c2ccccc2)no1 | -15.5% (inactive) | 
Cc1nn(-c2ccccc2)c(C)c1NC(=O)COc1ccc(Cl)cc1Cl |  | 20.6 µM (active)
Cc1cccc(CSc2nc3c(c(=O)n2C)SCC3)c1 |  | 14.6 µM (active)
Cn1c(=O)n(C)c2cc(S(=O)(=O)Nc3ccc(F)cc3)ccc21 | -1.4% (inactive) | 
CCCCNc1nc2c(c(=O)n(C)c(=O)n2C)n1Cc1cccc(OC)c1 |  | 5.17 µM (active)
COc1ccc(-c2nc(CS(=O)(=O)CC(=O)NCc3cccc(Br)c3)c(C)o2)cc1 | -4.23% (inactive) | 
Cc1ccc(S(=O)(=O)N(C)CC(=O)NCC(c2ccc(F)cc2)N2CCOCC2)cc1 (stereo unspecified) | 1.93% (inactive) | 
O=[N+]([O-])c1ccccc1Nc1ccc(O)cc1 | -19% (inactive) | 
O=C(c1ccc(Cl)c(S(=O)(=O)N2CCCCC2)c1)N1CCCCCC1 | 2.35% (inactive) | 

SMILES | activity change, negative = inhibition | Potency
Cc1cccc(NC(=O)c2ccc(S(=O)(=O)N(C)c3ccccc3)cc2)n1 |  | 23.1 µM (active)
COC(=O)c1c(NC(=O)CCCC(=O)O)sc2c1CCCCC2 | 6.79% (inactive) | 
CCOC(=O)CC1C(=O)NCCN1c1nc2c(C)cccn2c(=O)c1/C=C1\SC(=S)N(C(C)CC)C1=O (stereo unspecified) |  | 20.6 µM (active)
COC(=O)c1cc(NC(=O)c2cc(C(C)(C)C)nn2Cc2cccc(C)c2)ccc1N1CCOCC1 |  | 16.4 µM (active)
CCN(C(=O)COC(=O)CCC(=O)c1cccs1)C1CCCCC1 | 0% (inactive) | 
COc1ccc(OC)c(NC(=O)c2sc3nc(C)cc(C)c3c2N)c1 | 21.9% (inactive) | 
N#CC1=C(N)Oc2c(ccc3cccnc23)C1c1ccncc1 (stereo unspecified) |  | 9.2 µM (active)
Cc1nn(C)c(C)c1NS(=O)(=O)c1ccc(OC(F)(F)F)cc1 | 0.543% (inactive) | 
C=CCn1c(SCc2nnc(-c3ccccc3)o2)nnc1C(O)c1ccccc1 (stereo unspecified) | -0.318% (inactive) | 
CC1CCN(C(=O)c2cccc(S(=O)(=O)N3CCCc4ccccc43)c2)CC1 | 16% (inactive) | 
CC(C)N(C(=O)CN1CCN(S(=O)(=O)c2ccc(Br)s2)CC1)C(C)C | -6.18% (inactive) | 
O=C(Nc1nc2ccc([N+](=O)[O-])cc2s1)c1ccc(S(=O)(=O)N2CCCc3ccccc32)cc1 |  | 2.31 µM (active)
Cc1cccc(Cn2c(N3CCN(c4ccccc4)CC3)nc3c2c(=O)n(C)c(=O)n3C)c1 | -5.25% (inactive) | 
CCOC(=O)CSc1nc2ccc(C)cc2n2cnnc12 | 6.26% (inactive) | 
O=C(Nc1nnc(-c2ccccc2)o1)c1cc(-c2cccs2)nc2ccccc12 | -10.2% (inactive) | 
CCOC(=O)c1c(-c2ccc(-c3ccccc3)cc2)csc1NC(=O)CCC(=O)O | -0.959% (inactive) | 
O=C(COC(=O)c1c2c(nc3ccccc13)CCCC2)c1ccc(Br)s1 | -29.1% (inactive) | 
O=C(Nc1ccc(N2CCN(C(=O)c3ccccc3)CC2)c(Cl)c1)c1cccnc1 |  | 8.2 µM (active)
CCN(c1ccccc1)S(=O)(=O)c1cc(C(=O)NCc2ccccn2)ccc1C | -4.44% (inactive) | 
CCOc1ccc(NS(=O)(=O)c2ccc(C(=O)NCC(c3ccccc3OC)N3CCCC3)cc2)cc1 (stereo unspecified) | -1.12% (inactive) | 
COc1ccc(-c2oc(/N=C/N3CCCC3)c(C#N)c2-c2ccc(OC)cc2)cc1 | -13.4% (inactive) | 
CN(C)CCCN(C(=O)c1ccc(S(=O)(=O)N2CCCc3ccccc32)cc1)c1nc2ccc(F)cc2s1 | 0% (inactive) | 
COc1ccccc1N1CCN(S(=O)(=O)c2ccc3c(c2)NC(=O)CS3)CC1 | -2.54% (inactive) | 
COc1ccc(CC(=O)N[C@@H]2c3cc(OC)c(OC)cc3C[C@H]2OCc2ccccc2)cc1 | -4.29% (inactive) | 

SMILES | activity change, negative = inhibition | Potency
C/C(N)=C(/C#N)C(=O)COC(=O)c1cc(-c2cccc(Br)c2)nc2ccccc12 |  | 11.6 µM (active)
COc1ccc(NC(=O)c2sc(N)nc2-c2ccccc2)cc1 | -2.97% (inactive) | 
CCOC(=O)c1sc(NC(=O)CSc2nc3c(c(=O)n2-c2ccccc2)SCC3)c(C(=O)OCC)c1C | -7.99% (inactive) | 
Cc1nc(NC(=O)c2cccc(Cl)c2)sc1-c1csc(Nc2cccc(Cl)c2)n1 | -16.5% (inactive) | 
CCN(C(=O)COC(=O)Cc1c(F)cccc1Cl)c1c(N)n(Cc2ccccc2)c(=O)[nH]c1=O | 2.59% (inactive) | 
CN(CC(=O)Nc1ccc(OC(F)F)cc1)S(=O)(=O)/C=C/c1ccccc1 | -12.2% (inactive) | 
CC1CCCCC1NC(=O)NC(=O)COC(=O)C1=NN(c2ccccc2)C(=O)CC1 (stereo unspecified) | 20.6% (inactive) | 
CC(=O)Nc1ccc(C(=O)Nc2cccc(S(=O)(=O)NC3=NCCC3)c2)cc1 | 1.78% (inactive) | 
CCN(CC(=O)NCCc1ccccc1)S(=O)(=O)c1ccccc1 | 6.38% (inactive) | 
Cc1cc(C)n2nc(C(=O)N3CCN(Cc4ccc5c(c4)OCO5)CC3)nc2n1 | -5.43% (inactive) | 
COc1cccc(OC)c1C(=O)Nc1ccc(Cc2ccncc2)cc1 | -9.05% (inactive) | 
O=C(OCC(=O)N1CCCCCC1)c1ccc(Cl)nc1 | 0.267% (inactive) | 
COc1ccc(OC)c(CNC(=O)C2CCCN(c3nc4ccccc4o3)C2)c1 (stereo unspecified) | -15.2% (inactive) | 
CC(=O)N1CCN(c2ccccc2NC(=S)NC(=O)c2cc3ccccc3o2)CC1 | -7.26% (inactive) | 
CCN([C@H](CO)C(C)C)S(=O)(=O)c1ccccc1Br | 5.25% (inactive) | 
COc1cccc(-n2c(SCC(=O)NC3CCS(=O)(=O)C3)nc3ccccc3c2=O)c1 (stereo unspecified) | 6.94% (inactive) | 
O=S(=O)(c1ccc(Cl)cc1)c1nc(-c2ccco2)oc1N1CCCCC1 | -29% (inactive) | 
COc1ccccc1N(CCOc1ccccc1)S(=O)(=O)c1ccccc1 | -19.8% (inactive) | 
CCC(=O)Nc1ccc2c(c1)nc(CCN1CCN(c3ccccn3)CC1)n2C | -15.2% (inactive) | 
CC[C@]1(C(=O)OC)[C@H]2C(=O)N(C)C(=O)[C@H]2[C@H]2CN(C)C(=NCc3ccccc3)N21 | 0.774% (inactive) | 
CCN(CC)C(=O)[C@H]1C[C@H](CC(=O)NCC23CC4CC(CC(C4)C2)C3)C(=O)N2CCc3c([nH]c4cc(CCC(=O)N(C)C)ccc34)[C@]12C | -9.18% (inactive) | 
CCc1ccc(N(CC)c2ncnc3nc[nH]c23)cc1 |  | 4.11 µM (active)
Cn1c(=O)c2c(nc(NCCNC(=O)c3ccco3)n2Cc2ccccc2F)n(C)c1=O | -4.05% (inactive) | 
CCOc1ccccc1NC(=O)C1CCC(CNc2c(N3CCOCC3)c(=O)c2=O)CC1 (stereo unspecified) | 0.0516% (inactive) | 
